The record followed here is PubChem BioAssay.

Assay [1] can be described thus: antimalarial activity against Dd2 strain (AID 2302;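 active means growth inhibition above 50% at the single 2 µM test dose, taken to imply half-maximal potency below 2 µM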;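 further: 0% = DMSO untreated growth and 100% = chloroquine plus artemisinin killed control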). To be noted: P. falciparum Dd2 in RBCs, LDH growth readout, 72 h; at 2 µM; active compounds read high.
Assay [2] can be described thus: HepG2 cytotoxicity, primary screen, cytotoxicity control for P. falciparum antimalarial project, cell-based, ATP luminescence (AID 2303;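 active means inhibition above 50%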;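 further: 0% = DMSO wells and 100% = digitonin-killed cells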). To be noted: HepG2 viability, 24-48 h, at 10 µM, active compounds read high.
For assay [3], the target named is L-lactate dehydrogenase (Plasmodium falciparum (isolate CDC / Honduras)) (UniProt Q27743). Description: PfLDH activity inhibition – cell lysate, 3D7 strain, counter-screen for P. falciparum growth inhibition project (AID 2304).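 Further: 0% = vehicle and 100% = reference inhibitor.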 The following applies: P. falciparum 3D7 crude extract, LDH APAD/NBT absorbance; at 2 µM; active compounds read high.
Assay [4] can be described thus: inhibition of 3D7 malaria parasite growth – strain 3D7 (AID 2306).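 Further: 0% = DMSO wells and 100% = chloroquine plus artemisinin control wells.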 The following applies: P. falciparum 3D7 erythrocytic growth, LDH absorbance, 72 h; at 2 µM; active compounds read high.
Assay [5] concerns the target Calcium-dependent protein kinase 1 (Plasmodium falciparum (isolate 3D7)) (UniProt P62344). The assay is described as follows: PfCDPK1 kinase inhibitors, biochemical, TCAMS library (AID 1159585; cut-off not given, nearly all actives have IC50 up to about 0.98 µM;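 further: inhibitors leave more ATP so luminescence rises with inhibition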). The following applies: recombinant PfCDPK1, Kinase-Glo ATP depletion luminescence.
Assay [6] deals with Plasmodium falciparum protein kinase 6 (PK6, PF3D7_1337100) (UniProt Q8IDW1). The assay is described as follows: PfPK6 kinase inhibitors, biochemical, TCAMS library (AID 1159586). The following applies: recombinant PfPK6, Kinase-Glo ATP depletion luminescence.
The target in assay [7] is Protein kinase 7 (PK7), Plasmodium falciparum 3D7 (PF3D7_0213400) (UniProt Q7YTF7). The assay is described as follows: inhibition of Plasmodium PK7 catalytic activity – biochemical, TCAMS antimalarial set, Kinase-Glo luminescence (AID 1159587). To be noted: recombinant PfPK7, Kinase-Glo ATP depletion luminescence.
Assay [8] concerns the target Calcium-dependent protein kinase 4 (Plasmodium falciparum (isolate 3D7)) (UniProt Q8IBS5). The assay is described as follows: PfCDPK4 kinase inhibitors, biochemical, TCAMS library (AID 1159588; cut-off not given, nearly all actives have IC50 up to about 0.91 µM). To be noted: recombinant PfCDPK4, Kinase-Glo ATP depletion luminescence.

Unmarked numbers belong to inactive results. For part of these data: Potency and affinity values are given separately. Activity calls are given as the source filed them. Unless noted, how the calls were made is not given here.

Chain of Calcium-dependent protein kinase 1 (Plasmodium falciparum (isolate 3D7)) (P62344 whole entry, looked up): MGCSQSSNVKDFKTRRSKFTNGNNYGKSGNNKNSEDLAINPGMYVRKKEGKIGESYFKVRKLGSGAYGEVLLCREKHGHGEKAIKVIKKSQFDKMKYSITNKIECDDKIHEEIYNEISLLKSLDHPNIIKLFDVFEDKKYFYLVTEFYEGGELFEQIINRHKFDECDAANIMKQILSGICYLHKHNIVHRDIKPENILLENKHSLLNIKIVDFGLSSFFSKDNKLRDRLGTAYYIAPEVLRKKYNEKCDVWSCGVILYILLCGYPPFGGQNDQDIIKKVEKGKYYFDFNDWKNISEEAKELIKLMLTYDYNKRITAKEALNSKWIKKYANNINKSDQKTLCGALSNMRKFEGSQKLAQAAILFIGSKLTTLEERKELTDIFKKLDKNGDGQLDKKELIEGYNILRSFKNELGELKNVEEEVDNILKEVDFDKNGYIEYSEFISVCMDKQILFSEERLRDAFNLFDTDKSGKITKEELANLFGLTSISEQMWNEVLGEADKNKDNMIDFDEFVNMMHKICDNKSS
Chain of Calcium-dependent protein kinase 4 (Plasmodium falciparum (isolate 3D7)) (Q8IBS5 whole entry, looked up): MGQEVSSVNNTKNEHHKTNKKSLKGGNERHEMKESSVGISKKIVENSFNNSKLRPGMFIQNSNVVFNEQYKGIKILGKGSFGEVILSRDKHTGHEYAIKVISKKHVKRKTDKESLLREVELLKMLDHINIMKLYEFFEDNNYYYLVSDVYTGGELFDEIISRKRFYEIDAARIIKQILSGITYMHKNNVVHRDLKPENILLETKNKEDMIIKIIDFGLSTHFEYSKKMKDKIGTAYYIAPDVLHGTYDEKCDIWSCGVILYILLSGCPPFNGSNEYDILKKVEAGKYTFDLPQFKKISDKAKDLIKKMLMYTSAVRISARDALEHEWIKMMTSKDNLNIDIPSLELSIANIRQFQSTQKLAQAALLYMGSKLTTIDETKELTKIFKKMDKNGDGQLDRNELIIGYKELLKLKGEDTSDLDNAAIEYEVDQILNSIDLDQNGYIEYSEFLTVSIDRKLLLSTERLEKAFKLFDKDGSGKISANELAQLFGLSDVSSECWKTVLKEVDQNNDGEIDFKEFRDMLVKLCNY
Chain of Protein kinase 7 (PK7), Plasmodium falciparum 3D7 (PF3D7_0213400) (Q7YTF7 1-343): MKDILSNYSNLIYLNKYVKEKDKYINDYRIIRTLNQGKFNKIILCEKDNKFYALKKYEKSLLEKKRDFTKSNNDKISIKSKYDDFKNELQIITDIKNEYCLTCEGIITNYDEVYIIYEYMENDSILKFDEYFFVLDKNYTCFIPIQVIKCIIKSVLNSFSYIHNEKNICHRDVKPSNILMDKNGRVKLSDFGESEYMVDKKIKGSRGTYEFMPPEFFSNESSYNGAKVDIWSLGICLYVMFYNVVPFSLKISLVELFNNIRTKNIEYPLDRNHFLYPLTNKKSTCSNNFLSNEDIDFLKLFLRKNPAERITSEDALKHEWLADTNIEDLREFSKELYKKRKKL
Chain of L-lactate dehydrogenase (Plasmodium falciparum (isolate CDC / Honduras)) (Q27743 whole entry, looked up): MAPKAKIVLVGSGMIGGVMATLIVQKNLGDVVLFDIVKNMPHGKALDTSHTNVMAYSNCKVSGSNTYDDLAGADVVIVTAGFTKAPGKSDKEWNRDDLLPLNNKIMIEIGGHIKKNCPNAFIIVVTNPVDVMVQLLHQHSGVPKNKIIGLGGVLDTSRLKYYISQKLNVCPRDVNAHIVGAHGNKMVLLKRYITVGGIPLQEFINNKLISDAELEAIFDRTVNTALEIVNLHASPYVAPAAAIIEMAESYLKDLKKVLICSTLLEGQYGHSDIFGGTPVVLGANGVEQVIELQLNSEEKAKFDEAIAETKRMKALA
Chain of Plasmodium falciparum protein kinase 6 (PK6, PF3D7_1337100) (Q8IDW1 1-305): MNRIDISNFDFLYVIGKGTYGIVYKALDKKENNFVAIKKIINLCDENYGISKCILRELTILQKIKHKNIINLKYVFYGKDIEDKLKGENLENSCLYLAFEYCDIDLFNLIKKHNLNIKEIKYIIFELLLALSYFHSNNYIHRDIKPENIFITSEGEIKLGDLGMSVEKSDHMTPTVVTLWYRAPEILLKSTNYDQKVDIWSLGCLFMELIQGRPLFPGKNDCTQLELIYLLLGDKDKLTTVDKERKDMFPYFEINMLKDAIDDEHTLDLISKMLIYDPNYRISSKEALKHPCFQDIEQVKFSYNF

As for `CC(C)NCc1ccc(-c2cccc(-c3nc4ccc(C(F)(F)F)cc4[nH]3)c2)cc1`, the growth inhibition is 100% (active) in assay [1] and 101% (active) in assay [4]. Moreover, the inhibition was 21% in assay [2] and -5% in assay [3]. Moreover, the outcome in assay [5], in assay [6], in assay [7] and in assay [8] was inactive.

For `Cc1cccc2[nH]c(-c3cccc(-c4ccc(NC(=O)Nc5ccc(Cl)c(Cl)c5)cc4)c3)nc12`, the growth inhibition in assay [1] is 83% (active); in assay [4] it was 102% (active). Further, the inhibition in assay [2] is 53% (active); in assay [3], 7%. Also, the outcome in assay [5], in assay [6], in assay [7] and in assay [8] was inactive.

Consider `Oc1ccc(CN2CCC(NCc3cccc(C(F)(F)F)c3)CC2)cc1`, for which the growth inhibition was 64% (active) in assay [1] and 101% (active) in assay [4]. Further, the inhibition was 10% in assay [2] and 5% in assay [3]. The result in assay [5], in assay [6], in assay [7] and in assay [8] was inactive.

Consider `CC(=O)Nc1ccc(C(=O)Nc2cccc(-c3ccc(-c4nc5ccccc5[nH]4)cc3)c2)cn1`, for which the growth inhibition was 93% (active) in assay [1] and 100% (active) in assay [4]. Also, the inhibition is 12% in assay [2] and 0% in assay [3]. Also, the result in assay [5], in assay [6], in assay [7] and in assay [8] was inactive.

As for `COc1ccc2ncc(F)c(CCN3CCC(NCc4ccc5c(c4)CCO5)CC3)c2n1`, the growth inhibition in assay [1] was 30%; in assay [4] it was 100% (active). Moreover, the inhibition is 20% in assay [2] and 3% in assay [3]. The result in assay [5], in assay [6], in assay [7] and in assay [8] was inactive.

For `CCC(C)NC(=O)Cn1c2ncccc2c(=O)n1-c1ccc(C)cc1` (centres undefined), the growth inhibition in assay [1] is 63% (active); in assay [4], 95% (active). Besides, the inhibition in assay [2] and in assay [3] was 4% in each case. For the same molecule, the result in assay [5], in assay [6], in assay [7] and in assay [8] was inactive.

On to `CCOc1ccc2ccccc2c1C(=O)Nc1cc(C)nn1-c1nc(C)cc(=O)[nH]1`, for which the growth inhibition in assay [1] was 86% (active); in assay [4], 93% (active). For the same molecule, the figures for the inhibition in assay [2] and in assay [3] were 28% and -1%, respectively. In addition, the result in assay [5], in assay [6], in assay [7] and in assay [8] was inactive.

`CCOC(=O)c1c(NC(=O)c2ccccc2)sc2c(O)c(CNC3CCCCC3)ccc12`: the growth inhibition in assay [1] was 98% (active); in assay [4] it was 99% (active). The inhibition in assay [2] was 6%; in assay [3], 1%. In addition, the result in assay [5], in assay [6], in assay [7] and in assay [8] was inactive.

Turning to `CCNc1cc(C(=O)N[C@@H](Cc2ccccc2)[C@H](O)CNCCCc2ccc(OC)cc2)cc(N2CCCC2=O)c1`, the growth inhibition is 96% (active) in assay [1] and 99% (active) in assay [4]. The inhibition in assay [2] is 4%; in assay [3] it was 2%. The outcome in assay [5], in assay [6], in assay [7] and in assay [8] was inactive.

`N#Cc1ccc(C(=O)Nc2ccc(-c3cccc(CN4CCCC4)c3)cc2)cc1`: the growth inhibition is 1% in assay [1] and 89% (active) in assay [4]. For the same molecule, the inhibition in assay [2] was 17%; in assay [3], -1%. The outcome in assay [5], in assay [6], in assay [7] and in assay [8] was inactive.

With `CCCNC(=O)c1cncc(-c2ccc(CNC(CC)c3ccccc3)cc2)c1` (centres undefined), the growth inhibition in assay [1] was 1%; in assay [4], 92% (active). Moreover, the inhibition is 20% in assay [2] and 0% in assay [3]. The result in assay [5], in assay [6], in assay [7] and in assay [8] was inactive.

As for `O=C(NCCCCN1CCC(c2ccc3c(c2O)CCCC3)CC1)c1ccc(NC(=O)c2ccc(Cl)cc2)cc1`, the growth inhibition in assay [1] and in assay [4] was 100% (active) each time. Also, the figures for the inhibition in assay [2] and in assay [3] were 99% (active) and -2%, respectively. Also, the result in assay [5], in assay [6], in assay [7] and in assay [8] was inactive.

`Cc1cccc2[nH]c(-c3cccc(-c4cccc(NC(=O)Cc5cnc[nH]5)c4)c3)nc12`: the growth inhibition in assay [1] was 100% (active); in assay [4], 102% (active). For the same molecule, the inhibition in assay [2] was 32%; in assay [3], -4%. Besides, the outcome in assay [5], in assay [6], in assay [7] and in assay [8] was inactive.

Take `COc1ccc2nc(C)cc(N/N=C/C=C/c3ccccc3)c2c1`: the growth inhibition in assay [1] and in assay [4] was 100% (active) each time. Further, the inhibition was 27% in assay [2] and 0% in assay [3]. In addition, the outcome in assay [5], in assay [6], in assay [7] and in assay [8] was inactive.

With `CC(C)(C)OC(=O)NCc1ccc(Nc2nnc(-c3cccc(C(=O)NCc4cc(C(F)(F)F)cc(C(F)(F)F)c4)c3)o2)cc1`, the growth inhibition was 13% in assay [1] and 90% (active) in assay [4]. The inhibition was 4% in assay [2] and 0% in assay [3]. The result in assay [5], in assay [6], in assay [7] and in assay [8] was inactive.

Turning to `Cc1nc(C)c(-c2ccc(Oc3ccc(OC(F)(F)F)cc3)cc2)c(OC(=O)c2ccc(CN(C)C)cc2)c1Cl`, the growth inhibition in assay [1] and in assay [4] was 98% (active) throughout. Besides, the inhibition in assay [3] was 6%. Besides, the result in assay [5], in assay [6], in assay [7] and in assay [8] was inactive.

For `COc1ccc(C(=O)NC(Nc2ccc([N+](=O)[O-])cc2)C(Cl)(Cl)Cl)cc1` (centres undefined), the growth inhibition is 83% (active) in assay [1] and 95% (active) in assay [4]. Further, the figures for the inhibition in assay [2] and in assay [3] were 15% and 1%, respectively. The result in assay [5], in assay [6], in assay [7] and in assay [8] was inactive.

With `Cn1c(-c2ccccc2)cc2c3c(N)nc(N)nc3ccc21`, the results for the growth inhibition in assay [1] and in assay [4] were 30% and 100% (active), respectively. Also, the inhibition in assay [2] was 27%; in assay [3] it was -2%. Moreover, the result in assay [5], in assay [6], in assay [7] and in assay [8] was inactive.

Regarding `Cc1cccc2[nH]c(-c3ccc(-c4cccc(NC(=O)c5cncn5C)c4)cc3)nc12`, the growth inhibition in assay [1] was 1%; in assay [4], 100% (active). For the same molecule, the inhibition in assay [2] and in assay [3] was 2% in each case. For the same molecule, the result in assay [5], in assay [6], in assay [7] and in assay [8] was inactive.

For the molecule `CC1CCCCC1N(C)C1CCN(CCCNC(=O)C=Cc2ccccc2Cl)CC1` (centres undefined), the growth inhibition in assay [1] is 14%; in assay [4], 100% (active). Further, the inhibition in assay [2] is 30%; in assay [3], 3%. Moreover, the outcome in assay [5], in assay [6], in assay [7] and in assay [8] was inactive.
